This passage reports Euclidean distance results from the supplement of paper PMC10127200.

Holding throughout (assay): Euclidean distance of Cell Painting phenotypic profile (signed KS, 77 features) to DMSO centroid (dimensionless distance); higher = stronger phenotypic change vs DMSO (phenoactivity)
What all share (settings): 48 h; 5 or 10 uM (library dependent)

For one assay, the system named is 786-O. In short, it runs like this:
(§1)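 Five cancer lines and a healthy fibroblast line received library compounds at 10 or 5 uM (library-dependent, 0.1% DMSO final) for 48 h. Stained cells were imaged confocally at 20X (9 fields/well). Harmony extracted 77 features, each scored as a signed Kolmogorov-Smirnov statistic against same-plate vehicle wells. Profiles were plate-position corrected, correlation-weighted and replicate-averaged at the top dose. Phenoactivity is the Euclidean distance from each profile to the median vehicle profile.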

Another assay relates to A549. An outline of the steps: as §1
Another assay relates to DU145. An outline of the steps:
as §1

The next assay relates to FB. An outline of the steps:
as §1

For a further assay, the system named is HEPG2. In short, it runs like this:
as §1

A further assay has as its system OVCAR4. An outline of the steps:
as §1

Counter-ions that a name gives are not always drawn.

Regarding `CCN(CC)C(=O)c1ccc(C2=CC3(CCNCC3)Oc3cccc(O)c32)cc1`, the Euclidean distance in the assay with 786-O was found to be 0.588; in the assay with A549, 1.87; with DU145, 0.833; in the assay on FB, 0.776; in the assay on HEPG2, 1.75; in the assay on OVCAR4, 0.973.
Consider `O=C(O[C@H]1C[C@H]2CC[C@@H](C1)[N+]21CCCC1)C(O)(c1ccccc1)c1ccccc1` [Trospium chloride], for which the Euclidean distance in the assay with 786-O is 0.712; in the assay with A549, 0.693; with DU145 it was 0.879; in the assay with FB, 0.927; in the assay with HEPG2 it was 0.66; with OVCAR4, 1.39.
Consider `O=C(C[S+]([O-])C(c1ccccc1)c1ccccc1)NO` (stereo not drawn) [Adrafinil], for which the Euclidean distance was 1.35 in the assay with 786-O; 0.729 with A549; 0.936 in the assay with DU145; 0.942 in the assay on FB; 0.585 with HEPG2; 1.57 with OVCAR4.
As for `CNCC(=O)c1ccc(O)c(O)c1` [Adrenalone HCl], the Euclidean distance in the assay with 786-O is 1.06; in the assay on A549 it was 0.418; in the assay with DU145 it was 1.18; in the assay on FB it was 1.16; in the assay with HEPG2 it was 0.892; in the assay on OVCAR4, 0.981.
In the case of `Cc1ccc2c(c1)[C@]13CCCC[C@@H]1[C@H](C2)N(C)CC3` [Dimemorfan phosphate], the Euclidean distance with 786-O stood at 1.28; in the assay on A549 it was 1.25; with DU145 it was 1.36; in the assay on FB it was 3.6; in the assay on HEPG2 it was 2.34; with OVCAR4, 1.19.
Take `CC(NC(C)(C)C)C(=O)c1cccc(Cl)c1` (stereo not drawn) [Amfebutamone HCl]: the Euclidean distance with 786-O was determined as 1.4; with A549, 1.06; with DU145 it was 0.536; in the assay on FB, 1.05; in the assay with HEPG2 it was 0.846; in the assay on OVCAR4 it was 1.45.
In the case of `CCC1(C)CC(=O)NC(=O)C1` [Bemegride], the Euclidean distance in the assay on 786-O is 0.845; with A549 it was 0.616; with DU145, 0.948; with FB, 0.603; in the assay with HEPG2, 0.381; with OVCAR4, 0.793.
Regarding `COc1cc2c(c(OC)c1OC)-c1ccc(OC)c(=O)cc1[C@@H](NC(C)=O)CC2` [Colchicine], the Euclidean distance with 786-O stood at 3.12; with A549, 3.04; in the assay on DU145 it was 4.54; in the assay on FB, 2.88; in the assay on HEPG2, 3.8; in the assay on OVCAR4 it was 3.18.
Turning to `COCC1(CO)C(=O)C2CCN1CC2` (stereo not drawn), the Euclidean distance in the assay on 786-O was 3.17; with A549 it was 3.25; in the assay with DU145, 4.09; in the assay with FB, 3.41; with HEPG2, 2.42; with OVCAR4, 2.18.
For `COc1ccc(OC)c(C(O)C(C)N)c1` (stereo not drawn) [Methoxamine HCl], the Euclidean distance was determined as 0.732 in the assay on 786-O; 0.76 in the assay with A549; 1.03 with DU145; 1.08 with FB; 0.595 in the assay with HEPG2; 1.41 in the assay on OVCAR4.
With `CCN(C)C(=O)Oc1cccc([C@H](C)N(C)C)c1` [Rivastigmine Tartrate], the Euclidean distance with 786-O was 0.824; with A549, 0.471; in the assay on DU145, 0.382; in the assay on FB, 0.816; with HEPG2, 0.806; in the assay with OVCAR4 it was 1.45.
For `COc1cc(OC)c(OC)cc1C=O` [Asaraldehyde], the Euclidean distance stood at 1.25 in the assay with 786-O; 0.833 with A549; 0.776 in the assay with DU145; 1.31 in the assay on FB; 1.73 with HEPG2; 1.06 with OVCAR4.
As for `CN1[C@@H]2CC[C@H]1C[C@@H](OC(=O)C(CO)c1ccccc1)C2` (stereo partly drawn) [Atropine sulfate monohydrate], the Euclidean distance was found to be 0.718 in the assay on 786-O; 0.691 in the assay with A549; 0.677 in the assay with DU145; 0.688 with FB; 0.719 with HEPG2; 1.53 with OVCAR4.
For the compound `O=[N+]([O-])C(Br)(CO)CO` [Bronopol], the Euclidean distance in the assay with 786-O was 1.36; in the assay with A549 it was 1.03; with DU145, 1.02; with FB, 0.825; with HEPG2, 0.735; in the assay with OVCAR4, 1.59.
Consider `Cc1cccc(C(C)c2c[nH]cn2)c1C` (stereo not drawn) [Medetomidine HCl], for which the Euclidean distance in the assay with 786-O is 0.819; in the assay with A549, 0.591; in the assay on DU145 it was 0.87; in the assay with FB it was 0.682; in the assay on HEPG2, 0.602; in the assay on OVCAR4, 1.07.
Regarding `CCCCCCC(=O)O[C@H]1CC[C@H]2[C@@H]3CCC4=CC(=O)CC[C@]4(C)[C@H]3CC[C@]12C` [Testosterone Enanthate], the Euclidean distance in the assay with 786-O stood at 0.918; with A549 it was 0.756; in the assay on DU145, 0.828; in the assay with FB, 0.666; in the assay on HEPG2 it was 0.553; in the assay with OVCAR4 it was 1.49.
Turning to `Oc1cc(Cl)ccc1Oc1ccc(Cl)cc1Cl` [Triclosan], the Euclidean distance in the assay on 786-O is 0.695; with A549, 0.668; in the assay with DU145 it was 0.877; in the assay on FB, 1.15; in the assay with HEPG2, 0.546; in the assay on OVCAR4 it was 1.07.
Consider `CNC1CC(N)C(O)C(OC2OC(CO)C(O)C3OC4(OC(C(N)CO)C(O)C(O)C4O)OC23)C1O` (stereo not drawn) [Hygromycin B], for which the Euclidean distance was 1.63 with 786-O; 1.19 with A549; 1.02 in the assay with DU145; 2.53 in the assay on FB; 1.3 in the assay with HEPG2; 1.24 with OVCAR4.
